# p53ts 39C kill: cytotoxicity in p53ts cells at nonpermissive temperature; hit rate 1.5% among 130,000; Potency, µM (top dose mostly 46.1 µM), without a hit: top-dose activity change, negative = cell killing, most hits filed as cytotoxic; H1299-p53A138V viability at 39C, ATP luminescence, 24 h; note: % is set by controls: 0 for no effect and ±100 for the full control effect; nearly all actives have a fitted effect of over 55% in size
# p53ts 32C kill: cytotoxicity in p53ts cells at permissive temperature. H1299-p53A138V at 32C, ATP luminescence viability, 24 h. Potency, µM (doses to about 46.1 µM), for the others: at the top dose activity change, negative = cytotoxicity, usual class: cytotoxic. hit rate 0.93% among 130,000;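 note: 0% = DMSO and -100% = full killing by reference compound; nearly all actives have a fitted effect of over 55% in size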
#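 ATP-content luminescence (ATPlite) read-out after 24 h compound exposure at 32C in H1299-p53A138V cells (600/well). Tested up to 46 uM. Normalized to DMSO (0%) and 100 uM tamoxifen (100% killing); Hill-fit AC50.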
# Imprint erasure: inducers of genomic imprint erasure in mouse ES cells | AID 1948 | Potency, µM (highest dose often 60.7 µM), for inactives: at the highest dose activity change, positive = activation, hits mostly activators | hit rate 0.02% among 110,000 | mouse ES Peg3-LacZ reporter, beta-gal luminescence, 40 h
#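 Gelatin-coated wells received 300 freshly trypsinized female ES cells with a Peg3LacZ-Neo reporter on the maternal allele, then incubated 40 hours at 37C. BetaGlo was added for 5 minutes at room temperature before a single luminescence read.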
# An asterisk follows results filed as active; u = inconclusive; x = no result shown; [ ] = remark or other dose. Most compounds without a hit are left out; they make up all but 1.6% or so of the library. Calls come from the whole dose curve; as a rule, active = well fitted curve in the direction sought with a large enough effect; inconclusive = small, poorly fitted or top-dose-only effect, or another doubt; inactive = no such curve, though single readings can be large; an effect the other way counts as inactive or inconclusive. Potency is the fitted concentration of half-maximal effect.
SMILES,p53ts 39C kill,p53ts 32C kill,Imprint erasure
CSc1ccc(CCNC(=O)c2ccc3c(c2)nc2n3CCCCC2)cc1,-11.8%,-8.9%,-15.0%[10.9 µM]
Cn1cnc(S(=O)(=O)N2CCC(C(=O)Nc3ccc(Cl)c(C(F)(F)F)c3)CC2)c1,-9.8%,-10.9%,24.8%[10.9 µM]
O=c1cc(C(F)(F)F)oc2c1ccc1ccccc12,-1.3%,-5.1%,x
COc1ccc2nc(-c3ccc(N)cc3)[nH]c2c1,u,15.8µM*,x
CN(C)CC(CN(C)C)c1ccccn1,3.6%[9.22 µM],-1.3%[9.22 µM],20.6%[10.9 µM]
Cc1nc2sc(C(c3cccs3)N3CCN(c4ccccc4)CC3)c(O)n2n1 (configuration not stated),u,-13.4%,-44.4%
CCC(CC)C(=O)Nc1cc(-c2cccc(C)c2)nn1-c1ccccc1,-13.7%,3.7%,-2.7%[10.9 µM]
CCCS(=O)(=O)Nc1cccc(-c2cn3ccc(C)cc3n2)c1,u,u,-4.4%[10.9 µM]
CCn1c(=O)c(=O)n(CC)c2cc(N3CCCCC3)c(NC(=O)c3ccccc3OC)cc21,5.3%,6.0%,-6.4%[10.9 µM]
COc1ccc2oc(=O)c(-c3nc(-c4cc(OC)c(OC)c(OC)c4)no3)cc2c1,-16.2%,8.0%,-9.5%[10.9 µM]
C[C@]12CC[C@H]3c4ccc(O)cc4CC[C@@H]3[C@H]1CC[C@@H]2OC(=O)CCc1ccccc1,-10.5%[9.22 µM],6.3%[9.22 µM],-15.8%[10.9 µM]
COc1ccc(-c2nc(S(=O)(=O)c3ccc(Cl)cc3)c(NCc3ccccc3)o2)cc1,17.2%,10.0%,5.3%[10.9 µM]
Cn1c(-c2ccc(Br)o2)nc2ccccc21,10µM*,7.94µM*,-99.1%
COc1cccc(-c2cc(=O)c3cc(O)ccc3o2)c1,12.6µM*,u,-64.3%
COC(=O)C/C=C\[C@@H](C)[C@@H](/C=N\OCC[C@@H]1C=C[C@H](OC(C)=O)[C@H](COC(C)=O)O1)OC,-5.4%[9.22 µM],-3.9%[9.22 µM],x
COCCn1c(C)cc(C(=O)CSc2nnc(C)s2)c1C,12.6µM*,12.6µM*,-90.6%
COC(=O)c1ccccc1NC(=O)c1nc(S(=O)(=O)Cc2cccc(C)c2)ncc1Cl,-13.6%,-12.9%,-39.5%[10.9 µM]
CCOC(=O)c1c(C)oc2c1c(C(c1cccnc1)N1CCN(C)CC1)c(O)c1ccccc12 (configuration not stated),-9.7%,3.2%,-4.9%
CCCc1ccc(-c2ccc(F)c(N)c2)nc1,7.94µM*,3.98µM*,-91.6%
COc1ccc(OC)c(-c2nnc3n(CCc4ccccc4)c(=O)c4ccccc4n23)c1,12.6µM*,6.1%,-13.2%[10.9 µM]
Cc1ccc(CNS(=O)(=O)c2cc(C(=O)Nc3ccc(C(C)C)cc3)ccc2F)cc1,u,u,-15.8%[10.9 µM]
Cc1ccccc1S(=O)(=O)Cc1ccc(C(=O)N2CCN(c3cccc(C)c3C)CC2)o1,12.6µM*,u,-33.9%
CC(=O)NCCNc1nc(-c2ccc3c(c2)OCO3)nc2ccccc12,-6.2%,-7.3%,29.0%
COc1cc(/C=C/C(=O)N2CCC=CC2=O)cc(OC)c1OC,u,3.16µM*,-35.1%
Cc1ccc(Nc2nc3c(c(=O)[nH]2)CCCC3)cc1,-2.4%,-7.6%,x
SMILES,p53ts 39C kill,p53ts 32C kill,Imprint erasure
COc1ccc(-n2c(=O)c3ccc(C(=O)NCc4ccc(C)cc4)cc3n(CC(=O)Nc3ccc(F)cc3)c2=O)cc1,10µM*,-23.9%,5.2%[10.9 µM]
O=S(=O)(NCc1ccccn1)c1cccc2cccnc12,21.2%,10.2%,6.4%
CCc1ccc(NS(=O)(=O)c2ccc3oc(=O)c4ncn(CC)c4c3c2)cc1,12.6µM*,u,-3.8%[10.9 µM]
Cc1ccc(CNC(=O)Cn2nc(C)n3cccc3c2=O)cc1,-9.7%,3.7%,-13.5%[10.9 µM]
COc1cc(OC)c(NS(=O)(=O)c2c(C(=O)N3CCCCCC3)c(C)n(C)c2C)cc1Cl,-12.4%,9.5%,-6.1%[10.9 µM]
CCOc1ccc(C(=O)Nc2c(C(=O)Nc3ccccc3OC)oc3ccccc23)cc1OCC,-2.3%,0.9%,-11.1%[10.9 µM]
CCOC(=O)c1sc(NC(=O)/C=C/c2ccc(OCC)cc2)c(C(=O)OCC)c1C,1.9%,12.6%,-16.2%[10.9 µM]
CCc1nc2ccccc2n1CCCCOc1ccc(Cl)cc1,-27.7%,-3.2%,-5.8%[10.9 µM]
COc1ccc(CCNC(=O)Cn2c(=O)c3cccn3c3ccc(F)cc32)cc1OC,11.8%,4.6%,-12.4%[10.9 µM]
CCc1nnc(NC(=O)Nc2ccccc2OC)s1,-6.3%,13.2%,-8.2%
c1ccc(-c2ccc(N3CCCC4(CCNCC4)C3)cc2)cc1,12.6µM*,20µM*,x
O=C(NCC12CC3CC(CC(C3)C1)C2)c1cc2n(n1)C(C(F)(F)F)CC(c1ccco1)N2 (configuration not stated),20µM*,-29.7%,-21.2%
CSc1nnc(-c2ccccc2)o1,2.2%,-0.5%,0.6%
CC(=O)Nc1ccc(NC(=O)c2nc(S(=O)(=O)Cc3ccc(F)cc3)ncc2Cl)cc1,10µM*,-17.9%,-37.1%[10.9 µM]
Cc1ccc(C(O)c2nc3ccccc3n2C(C)C)cc1 (configuration not stated),15.5%,7.0%,5.1%
